Results as given in PubChem BioAssay (NCI).
Where “and” joins values, the source holds several entries; their conditions need not be identical. Identical values can stand only once. The panel holds about 83,000 compounds, 20% with a hit somewhere; the sample as a whole holds those more often.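 Assay: single dose, 48 h. Readout: percent growth (0 = no net growth; negative = cell death). Active: <10.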 Calls of active or inactive are those of the source.

What was measured:
Experiment in all cases: NCI-60 one-dose screen, 48 h (100 = growth as untreated, 0 = no growth, -100 = all killed)
Conditions in all cases: 10 µM unless noted
[1] = test system: MCF7 breast
[2] = test system: MOLT-4 leukemia
[3] = test system: RPMI-8226 leukemia
[4] = test system: OVCAR-8 ovarian
[5] = test system: SK-OV-3 ovarian
[6] = test system: IGROV1 ovarian
[7] = test system: OVCAR-3 ovarian
[8] = test system: HS 578T breast
[9] = test system: NCI/ADR-RES ovarian
[10] = test system: BT-549 breast
[11] = test system: MDA-MB-435 melanoma
[12] = test system: SW-620 colon
[13] = test system: HCT-116 colon
[14] = test system: HCC-2998 colon
[15] = test system: KM12 colon
[16] = test system: OVCAR-5 ovarian
[17] = test system: T-47D breast
[18] = test system: OVCAR-4 ovarian
[19] = test system: SR leukemia

Compound | growth [1] | growth [2] | growth [3] | growth [4] | growth [5] | growth [6] | growth [7] | growth [8] | growth [9] | growth [10] | growth [11] | growth [12] | growth [13] | growth [14] | growth [15] | growth [16] | growth [17] | growth [18] | growth [19]
CCOC(=O)C1C(c2ccco2)C2(C#N)C(=N)OC1(C)C2(C#N)C#N (stereo not drawn) | 45.1% [100 µM] (inactive) and 0.896% [100 µM] (active) |  |  |  |  |  |  |  |  |  |  |  |  |  |  |  |  |  | 
CC1=CC(=O)CCC12CCOC2=O (stereo not drawn) | 97.4% (inactive) | 107% (inactive) | 88.3% (inactive) | 100% (inactive) | 101% (inactive) | 108% (inactive) | 106% (inactive) | 88.4% (inactive) | 94.7% (inactive) | 90.5% (inactive) | 95.5% (inactive) | 98.6% (inactive) | 102% (inactive) | 102% (inactive) | 104% (inactive) |  |  |  | 
CN(N)/N=N/c1nc[nH]c1[N+](=O)[O-] | 69.6% [100 µM] (inactive) and 35% [100 µM] (inactive) |  |  |  |  |  |  |  |  |  |  |  |  |  |  |  |  |  | 
C[C@]12CCC(=O)C[C@@H]1CC[C@@H]1[C@@H]2CC[C@]2(C)[C@@H](OC(=O)N(CCCl)N=O)CC[C@@H]12 | 47.7% (inactive) | 13.3% (inactive) |  | 27.8% (inactive) | 16.1% (inactive) | -29.7% (active) | 49.5% (inactive) | 35.7% (inactive) | 25% (inactive) | 32.9% (inactive) | 25.9% (inactive) |  | 25.9% (inactive) | 44.6% (inactive) | 3.72% (active) | 42.6% (inactive) | 34% (inactive) |  | 
C[C@H](O)CCC(=O)c1ccoc1 | 98.6% (inactive) | 98.2% (inactive) | 97.8% (inactive) | 97.7% (inactive) | 113% (inactive) | 113% (inactive) | 109% (inactive) | 97.1% (inactive) | 102% (inactive) | 118% (inactive) | 112% (inactive) |  | 106% (inactive) | 102% (inactive) | 104% (inactive) |  | 108% (inactive) | 117% (inactive) | 
COC[C@H]1OC(=O)c2coc3c2[C@@]1(C)C1=C(C3=O)[C@@H]2CCC(=O)[C@@]2(C)C[C@H]1OC(C)=O | 21.5% (inactive) | 42.2% (inactive) |  |  | 39.9% (inactive) | -28% (active) | 41.7% (inactive) |  | 52.5% (inactive) | 26.3% (inactive) | 60.3% (inactive) | 53.4% (inactive) | 45.7% (inactive) |  | 51.2% (inactive) | -41.3% (active) | -2.63% (active) | 53.2% (inactive) | 12.1% (inactive)
